From PubChem
Most compounds without a hit are left out; they make up all but 7.6% or so of the library.
p53 reactivator = re-activators of mutant p53. H1299 p53-A138V BP100-luciferase reporter, luminescence, 24 h. Potency, µM (titrated, usually from 92.2 µM), without a hit: at the top dose activity change, positive = activation, actives largely listed as activators. actives 0.063% (n = 320,000). AID 504706; note: potency is the fitted concentration of half-maximal effect; % of control where 0% means no effect; nearly all actives have a fitted effect of over 45% in size
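p53-null H1299 cells stably carrying temperature-sensitive p53-A138V and a BP100-luciferase reporter were pinned with compounds (4-point, 1:5 series) and held 24 hrs at 37 deg C. Luminescence was read 10 min after detection reagent.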
ELG1 repair inh = ELG1-dependent DNA repair inhibition; HEK293T ELG1-luciferase reporter, luminescence, 16 h; DNA damage induced by 5-fluorouridine; Potency, µM (highest dose often 46.1 µM), inactives show at the top dose activity change, negative = inhibition, actives largely listed as inhibitors; actives 2.3% (n = 330,000); AID 504467; note: potency is the fitted concentration of half-maximal effect; % is set by controls: 0 for no effect and ±100 for the full control effect; nearly all actives have a fitted effect of over 55% in size
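Quantitative HTS, concentration-response format. 2,000 cells/well co-treated with 5-fluorouridine and compound, 16 hr in 5% CO2 at 37 °C; ONE-Glo luminescence read after 30 min.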
RORgamma inh = blocks mouse ROR gamma transcriptional activity | P51450 | Drosophila S2 Gal4-RORgamma UAS-luciferase reporter, 20 h | Potency, µM (titrated, usually from 53.6 µM), inactives show at the highest dose activity change, negative = inhibition, actives largely listed as inhibitors | actives 5.4% (n = 310,000); note: potency is the fitted concentration of half-maximal effect; % is set by controls: 0 for no effect and ±100 for the full control effect; nearly all actives have a fitted effect of over 60% in size
Target sequence (P51450 whole entry, looked up, the tested form may be a part): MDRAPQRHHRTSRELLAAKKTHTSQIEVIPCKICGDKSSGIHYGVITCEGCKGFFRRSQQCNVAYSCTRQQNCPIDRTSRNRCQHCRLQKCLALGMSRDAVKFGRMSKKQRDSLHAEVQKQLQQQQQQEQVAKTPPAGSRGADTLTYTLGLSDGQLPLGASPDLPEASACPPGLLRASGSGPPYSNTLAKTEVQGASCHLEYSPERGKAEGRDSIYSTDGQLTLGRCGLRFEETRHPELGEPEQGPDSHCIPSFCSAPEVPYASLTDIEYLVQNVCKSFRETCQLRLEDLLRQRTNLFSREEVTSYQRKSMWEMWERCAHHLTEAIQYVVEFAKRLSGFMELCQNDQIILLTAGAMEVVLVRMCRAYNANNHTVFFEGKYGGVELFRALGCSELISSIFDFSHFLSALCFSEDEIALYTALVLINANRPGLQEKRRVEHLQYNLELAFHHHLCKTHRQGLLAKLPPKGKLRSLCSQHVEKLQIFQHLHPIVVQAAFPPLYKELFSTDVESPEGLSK
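Read-out: Photinus luciferase luminescence; inhibitors lower reporter signal. Insect Schneider cells with Gal4-ROR gamma fusion under metallothionein promoter, UAS reporter; 700 uM final copper sulfate induction, 20 hr, ambient temperature.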
VP16 counter = Gal4-VP16 reporter inhibition counter-screen; Drosophila S2 Gal4-VP16 UAS-luciferase, luminescence, 20 h; Potency, µM (doses to about 53.6 µM), for inactives: top-dose activity, negative = inhibition, hits mostly inhibitors; actives 3.5% (n = 310,000);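 note: Gal4-VP16 expression switched on by copper sulfate through the metallothionein promoter; potency is the fitted concentration of half-maximal effect; % is set by controls: 0 for no effect and ±100 for the full control effect; nearly all actives have a fitted effect of over 50% in size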
BRCA1 expr up = activators of BRCA1 expression. MCF7-BRCA1-FFLuc reporter, luminescence, 48 h; response scale: scaled: vehicle 0%, 10 µM genistein 100%. Potency, µM (titrated, usually from 46.1 µM), without a hit: top-dose activation, usual class: activators. actives 1.1% (n = 380,000); note: potency is the fitted concentration of half-maximal effect; nearly all actives have a fitted effect of over 80% in size
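MCF7 cells carrying a BRCA1-firefly luciferase reporter (2000 cells/well, phenol-red free MEM) were attached for 2 h at 37 °C, then given compounds for 48 h. Luminescence was read 15 min after luciferase reagent; activity normalized to genistein (10 microM) and DMSO.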
Giardia kill = kills Giardia lamblia; Giardia lamblia trophozoite viability; activity change, % at 7.66 µM, hits read low; actives 0.15% (n = 340,000); in the data active = activity change below about -80%; inconclusive = between about -30% and that limit;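 note: parasites exposed to compound for two days anaerobically before the ATP read; % is set by controls: 0 for no effect and ±100 for the full control effect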
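Viability, read as ATP luminescence: trophozoites at 100 cells/well, compound added, 48 hrs anaerobic at 37 deg C, then 15-30 min room-temperature development before reading.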
* hit, by the source's call; ? = inconclusive; · = no result shown; ! = a repeat was not active; [ ] = dose if it differs, or a comment. Unless noted, calls come from the whole dose curve; as a rule, active = well fitted curve in the direction sought with a large enough effect; inconclusive = small, poorly fitted or top-dose-only effect, or another doubt; inactive = no such curve, though single readings can be large; an effect the other way counts as inactive or inconclusive.

SMILES | p53 reactivator | ELG1 repair inh | RORgamma inh | VP16 counter | BRCA1 expr up | Giardia kill
COC(=O)N/N=C/c1cn(Cc2ccccc2Cl)c2ccccc12 | -4% | -14% | 32% | 2% | -20% | 12
CCN(CC)CCn1c(=S)[nH]c2cc(Cl)ccc2c1=O | -1% | 4% | 13µM* | ? | 1% | -2
CCOC(=O)Cc1csc(NC(=O)Nc2ccc(Cl)cc2)n1 | 3% | 18µM* | 36% | -1% | -19% | 0
CCCC(=O)n1nc(-c2ccco2)nc1SCc1ccccc1 | ? | ? | 19% | ? | ? | 14
C/C(=N\NC(=O)c1nn(C)c(C)c1Br)c1ccc(NC(=O)C2CCCC2)cc1 | 23% | ? | 5.6µM* | ? | 5µM* | 6
CN(Cc1ccccc1)C(=O)CCSc1nc(-c2ccc3c(c2)OCO3)cc(C(F)(F)F)n1 | -11% | 16µM* | 20% | 7% | -71% | -3
Cc1[nH]c2ccccc2c1CCNC(=O)CCC(=O)c1ccccc1 | 18% | -8% | 9% | 0% | 4% | -7
CC(C)CCN1CCC(n2nccc2NC(=O)c2ccc3c(c2)OCO3)CC1 | -1% | ? | -5% | -4% | 7% | 15
CC(C)NC(=O)C1(C)CCN1C(=O)c1c(F)cccc1F (centres undefined) | · | · | · | · | 12% | ·
COc1cccc(Nc2nnc(Cc3cccnc3)c3ccccc23)c1 | -13% | -10% | 15% | -2% | -19% | 7
O=C(O)Cc1nn(Cc2ccc(Br)cc2F)c(=O)c2ccccc12 | · | · | 12% | 3% | · | ·
Cc1ccccc1NCc1cccn1-c1nnc(N2CCOCC2)s1 | · | · | · | · | 0% | ·
O=C(Nc1ccc(C(F)(F)F)cc1)c1ccc2ncsc2c1 | 9% | ? | 9% | ? | ? | -12
Cc1ccccc1OCC(=O)N1CCCCCCC1 | · | 10% | · | · | -5% | -14
CCOc1cc(N2CCOCC2)c(OCC)cc1NCC(=O)N1CCN(Cc2ccccc2)CC1 | -3% | 8.2µM* | -32% | ? | 0% | -6
COc1ccccc1NC(=O)Cn1c(=O)n(Cc2ccccc2)c(=O)c2c3c(sc21)CN(C(C)=O)CC3 | · | · | · | · | 8% | ·
COCCSc1nnc(-c2cnccn2)o1 | 12% | 7% | -62% | -1% | 0% | 8
COc1ccc(CCCc2n[nH]c(=S)o2)cc1C | 3% | ? | 10µM* | -2%[10 µM] | -4% | 18
COc1cccc(/C=N/NC(=S)NCc2ccco2)c1OC | 0% | ? | 3.5µM* | ? | -4% | 34
CCc1ccc(NC(=O)[C@H](Cc2ccccc2)N2Cc3ccccc3C2=O)cc1 | · | · | · | · | 2% | ·
Cn1c(SCc2ccccc2[N+](=O)[O-])nnc1-c1cccnc1 | ? | ? | 25% | 1% | 11µM* | -2
O=C(Cn1ccc2ccccc2c1=O)NCCC(=O)N1CCN(c2ccccc2)CC1 | 2% | -10% | 1% | -1% | -5% | 0
CCNc1nnc(SCC(=O)c2cc(C)n(C3CC3)c2C)s1 | 19% | ? | · | · | 41% | 2
O=C(CSc1nnnn1C1CC2CCC1C2)Nc1ccnc2ccccc12 (centres undefined) | -14% | ? | ? | 0.0022µM* | -49% | 12
CCN(CC)S(=O)(=O)c1ccc(/C=C/C(=O)Nc2ccc(F)c(F)c2F)cc1 | 14% | ? | ? | ? | -23% | 21
SMILES | p53 reactivator | ELG1 repair inh | RORgamma inh | VP16 counter | BRCA1 expr up | Giardia kill
CC1(C)CCc2cc(-c3ccnc(=S)[nH]3)ccc2O1 | 9% | ? | 1.8µM* | 3.2µM* | ? | 8
CCOC(=O)CC(=O)COc1nc2cc3c(nc2o1)CCCC3 | ? | ? | 2% | 0% | -3% | -13
CN(C)CCN=Cc1c(O)n(Cc2ccccc2)c(=O)c2ccccc12 | -1% | -9% | 13µM* | ? | -1% | -9
COC(=O)C(Cc1ccc(OC(=O)c2ccc(C(F)(F)F)cc2)cc1)N1Cc2ccccc2C1=O (centres undefined) | ? | ? | ? | -29% | 11µM* | -3
NC(=O)c1ccccc1NC(=O)CCc1ccccc1 | ? | ? | 20% | 10% | 11µM* | -8
CC(=O)Nc1cccc(C(=O)NC2CCCc3c2cnn3-c2ccccc2F)c1 (centres undefined) | 1% | -4% | 4% | 0% | -1% | 26
Cc1ccc(NC(=S)Nc2cccc3ccccc23)cc1 | ? | ? | 2µM* | 5.6µM* | -29% | 9
O=C1CC(c2ccc3c(c2)OCCO3)Oc2ccccc21 (centres undefined) | ? | ? | -12% | -6% | 11µM* | -13
CC(C)C(=O)NC(=S)Nc1ccc(CN2CCOCC2)cc1 | -1% | 16% | ? | -10% | 26% | 41
CC1=C(C(=O)Nc2cc(Cl)ccc2C)C(c2sccc2C)n2ncnc2N1 (centres undefined) | · | · | · | · | -11% | ·
O=C(Nn1c(Cc2cccs2)nc2ccccc2c1=O)c1ccc(F)c(F)c1 | -10% | -2% | ? | -2% | -4% | 3
CN(C(=S)NC(=O)Cc1ccccc1)c1ccccc1 | 3% | 2% | 10µM* | ? | 14% | 17
CC/C(=C(\c1ccccc1)c1ccc(OCCN(C)C)cc1)c1ccccc1 | -4% | · | 10µM*! | 32µM*! | -31% | -17
Cc1ccc(NC(=O)Nc2cccs2)cc1 | ? | ? | -23% | 15% | 1.3µM* | -4
COc1ccc(CN2C(=O)C(CC(=O)NCc3ccco3)CC(C(=O)N(C)C)=C2C)cc1 (centres undefined) | · | · | · | · | 1% | ·
CCOCc1[nH]c(=S)[nH]c(=O)c1Cc1ccc(OCC)cc1 | -3% | 1% | -3% | 0% | 0% | 5
CCN(CC)CCNc1cc(C)nc2c1C(=O)C(=O)C=C2N1CCCCC1 | 10% | -6% | 5µM* | -3% | -92% | -1
OCCC1CN(Cc2cnc(-c3ccccc3)s2)CCN1C1CCCC1 (centres undefined) | 1% | -6% | -13% | 1% | -13% | 13
COc1ccc(N2C(=O)Cc3c2nc(N)c(C#N)c3N)cc1 | 10% | 0% | 5% | -9% | 0% | -11
C=CCNC(=O)CCc1nnc(C2(c3ccc(Cl)cc3)CCC2)o1 | ? | ? | 31% | -7% | 13µM* | -4
O=C(NNC1OC(CO)C(O)C(O)C1O)c1cccc(Br)c1 (centres undefined) | ? | 2% | 11µM* | 11%[10 µM] | -16% | 1
